Ins promoter up: MIN6 insulin promoter up-regulation; MIN6 insulin promoter-GFP reporter, high-content imaging; stronger effect = higher value; hit rate 0.3% among 190,000; AID 1625; z-score at 5 µM;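 active means z-score above 3 at 5 µM with at least 500 cells counted in the well; inconclusive means wells under 500 cells, flagged as cytotoxic or low count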
Lmaj promast: reduces viability of Leishmania major promastigotes; inhibition, % at 10 µM; resazurin fluorescence viability; hit rate 9% among 200,000; in the data active means inhibition above about 50%;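 further: promastigotes grown with compound for 44 hours at 28 °C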
Insulin prom inh: TRM-6 insulin promoter activity inhibition; hit rate 0.9% among 130,000; inhibition, % at 2 µM; AID 1273; TRM-6 cells (human fetal islet line), insulin promoter-eGFP reporter, imaging; reporter expression induced with tamoxifen;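 active means inhibition above the mean plus 3 SD, with well images judged a real hit on visual review, cut at about 60% in these data, passing the limit was not always enough; inconclusive means inhibition over the cutoff but images rejected on review; inactive means inhibition not above the cutoff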
Autophagy HCS: alters autophagy in cells; MEF GFP-LC3 puncta imaging; test concentration mostly 10 µM; calls only at 10 µM (by protocol); hit rate 0.98% among 190,000;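 active means percentage of spot-positive cells more than 3 SD above its plate mean, without a fluorescence outlier flag or 80% toxicity; inconclusive means no clear call, values can overlap the other calls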
HCT116 PTEN-null: PTEN-deleted cell growth suppression. HCT116 PTEN-null viability, CellTiter-Glo, 60 h; stronger effect = lower value. viability, % at 10 µM. hit rate 1.2% among 140,000. AID 827;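 active means viability at or below a set limit, 4 SD under the median of all tested compounds, cut at about 3.7% in these data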;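 further: PTEN knockout HCT116 line with beta catenin targeted HCT116 as companion control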
HCT116 bCat-KO: beta-catenin-lacking colon tumor cell growth suppression. HCT116 beta-catenin knockout viability, CellTiter-Glo, 60 h; stronger effect = lower value. viability, % at 10 µM. hit rate 1.5% among 140,000. AID 818;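 active means viability at or under a set limit, the compound median less 4 SD, cut at about 6% in these data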
Hits are given with their value. Hits are enriched below; roughly 9.6% of the tested compounds scored in any of these assays.

How did COc1ccccc1CC(=O)Nc1ccc2c(c1)C(=O)NC2=O do in these assays?
Ins promoter up: inactive; Lmaj promast: 100; Autophagy HCS: inactive

What do the screens show for `CCCC(=O)NC(c1ccc(OC)c(OC)c1)c1c(O)ccc2ccccc12` (configuration not stated)?
Ins promoter up: inactive; Lmaj promast: 100; Insulin prom inh: inactive; Autophagy HCS: inactive; HCT116 PTEN-null: inactive; HCT116 bCat-KO: inactive

Results for CCNC(=S)N(Cc1cc2cccc(C)c2[nH]c1=O)C1CCCC1 ?
Ins promoter up: inactive; Lmaj promast: 97; Insulin prom inh: inactive; Autophagy HCS: inactive; HCT116 PTEN-null: inactive; HCT116 bCat-KO: inactive

What do the screens show for `COc1ccc(Cl)cc1NC(=O)C/C(C)=N/NC(=O)CC#N`?
Ins promoter up: inactive; Lmaj promast: inactive; Insulin prom inh: inactive; Autophagy HCS: inactive; HCT116 PTEN-null: inactive; HCT116 bCat-KO: inactive

What do the screens show for `O=C(c1sc2ccccc2c1Cl)N(Cc1ccccc1)C1CCS(=O)(=O)C1` (configuration not stated)?
Ins promoter up: inactive; Lmaj promast: inactive; Insulin prom inh: inactive; Autophagy HCS: inactive; HCT116 PTEN-null: inactive; HCT116 bCat-KO: inactive

Results for COc1ccc(NC(=S)N(Cc2cccnc2)Cc2cc3cc(OC)c(OC)cc3[nH]c2=O)cc1 ?
Ins promoter up: inactive; Lmaj promast: inactive; Autophagy HCS: inactive

How did O=C(N=Nc1c(O)[nH]c2ccccc12)c1ccccc1NS(=O)(=O)c1cccs1 do in these assays?
Ins promoter up: inactive; Lmaj promast: 68; Insulin prom inh: inactive; Autophagy HCS: inactive; HCT116 PTEN-null: inactive; HCT116 bCat-KO: inactive

What do the screens show for `CC(=O)COc1ncn(-c2ccccc2)n1`?
Ins promoter up: inactive; Lmaj promast: inactive; Insulin prom inh: inactive; Autophagy HCS: inactive; HCT116 PTEN-null: inactive; HCT116 bCat-KO: inactive

How did CCCN1Cc2cccc(C(=O)NCc3cccs3)c2C1=O do in these assays?
Ins promoter up: inactive; Lmaj promast: inactive; Insulin prom inh: inactive; Autophagy HCS: inactive; HCT116 PTEN-null: inactive; HCT116 bCat-KO: inactive

How did CCOc1ccccc1C(=O)Nc1ccccc1-c1ccccc1 do in these assays?
Ins promoter up: inactive; Lmaj promast: 73; Insulin prom inh: inactive; Autophagy HCS: inactive; HCT116 PTEN-null: inactive; HCT116 bCat-KO: inactive

What do the screens show for `CCOC(=O)c1cc(=O)cc(C(=O)OCC)o1`?
Ins promoter up: inactive; Lmaj promast: 95; Insulin prom inh: inactive; Autophagy HCS: inactive; HCT116 PTEN-null: inactive; HCT116 bCat-KO: inactive

How did COC(=O)c1ccc(CSc2nc3c(c(=O)n2-c2ccccc2)SCC3)o1 do in these assays?
Ins promoter up: inactive; Lmaj promast: 87; Insulin prom inh: inactive; Autophagy HCS: inactive; HCT116 PTEN-null: inactive; HCT116 bCat-KO: inactive

Results for COc1cccc(/C=N/Nc2ncnc(Cl)c2N)c1O ?
Ins promoter up: inconclusive; Lmaj promast: 100; Insulin prom inh: inactive; Autophagy HCS: inactive; HCT116 PTEN-null: 3.1; HCT116 bCat-KO: inactive

What do the screens show for `Cn1c(Cc2cccc3ccccc23)nnc1SCC(=O)N1CCN(c2ccccc2)CC1`?
Ins promoter up: inactive; Lmaj promast: 57.5; Insulin prom inh: inactive; Autophagy HCS: inactive; HCT116 PTEN-null: inactive; HCT116 bCat-KO: inactive

What do the screens show for `CN1CCN(C(c2cccnc2)c2ccc3cccnc3c2O)CC1` (configuration not stated)?
Ins promoter up: inactive; Lmaj promast: inactive; Insulin prom inh: inactive; Autophagy HCS: inactive; HCT116 PTEN-null: inactive; HCT116 bCat-KO: inactive

Results for Nc1nnc(CCCCc2cccs2)o1 ?
Ins promoter up: inactive; Lmaj promast: inactive; Insulin prom inh: inactive; Autophagy HCS: inactive; HCT116 PTEN-null: inactive; HCT116 bCat-KO: inactive

What do the screens show for `O=C(CCl)NCc1cc(-c2ccc(Cl)cc2)no1`?
Ins promoter up: inactive; Lmaj promast: 71.3; Insulin prom inh: inactive; Autophagy HCS: inactive

Results for CCN1C/C(=C\c2cccc([N+](=O)[O-])c2)C(=O)/C(=C/c2cccc([N+](=O)[O-])c2)C1 ?
Ins promoter up: inactive; Lmaj promast: 100; Insulin prom inh: 100; Autophagy HCS: inactive; HCT116 PTEN-null: 1.4; HCT116 bCat-KO: 1.6

What do the screens show for `Cc1ccccc1CC1(CO)CCCN(C(=O)CCC(=O)c2ccccc2)C1` (configuration not stated)?
Ins promoter up: inactive; Lmaj promast: inactive; Autophagy HCS: inactive
